# Assay results as given in PubChem BioAssay (NCI).
# This is part of a sample that, as a whole, favours compounds with a hit. Of some 83,000 tested, about 20% had one in any assay.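 Results are percent growth after 48 hours of single-concentration exposure. 100 means growth as in untreated cells, lower positive values show inhibition; negative values down to -100 show cell death.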 The source made the active and inactive calls. How the source made its calls: active means growth percent below 10; inactive means the rest.
# Tested on: NCI-H322M lung
# Assay: NCI-60 one-dose screen, 48 h (100 = growth as untreated, 0 = no growth, -100 = all killed)
# Settings: 10 µM unless noted
row,Compound,growth
1,Cc1ccc(OCCOCCOCCOCCOc2ccc(C)n(O)c2=S)c(=S)n1O,23.6% (inactive)
2,CCN(CC)CCCC(Nc1c2ccc(Cl)cc2nc2ccc(OC)cc12)c1ccncc1 (centres undefined),65.4% (inactive)
3,COc1cccc(C2C3=C(COC3=O)N(CCO)c3cc4c(cc32)OCCO4)c1 (centres undefined),39% (inactive)
4,CN(C)CC1C(=O)O[C@H]2[C@H]1CC/C(COC(=O)NCc1ccc(Cn3c(=O)sn(CCCI)c3=O)cc1)=C\CC[C@@]1(C)O[C@@H]21 (some centres undefined),95.1% (inactive)
5,CC(C)=CC(=O)C1C(=O)c2ccccc2C1=O,92.1% (inactive)
6,Cn1cc(-c2ccc3c(Nc4cccc(NC(=O)Nc5cccc(F)c5)c4)ncnc3c2)cn1,40.7% (inactive)
7,COc1cc2c(c(OC)c1OC)C(=O)CC(c1cccc(C(=O)Nc3ccc(Br)cc3)c1)O2 (centres undefined),59.9% (inactive)
8,COc1cc2nc3cc([N+](=O)[O-])ccc3c(NCCCNCCO)c2cc1OC,-27.7% (active)
9,CCOC(=O)C1=CCC(n2cc(F)c(=O)[nH]c2=O)O1 (centres undefined),127% (inactive)
10,Cc1nc2sc(C(=O)Nc3ccccc3)c(N)c2cc1C(O)c1ccccc1 (centres undefined),56.3% (inactive)
11,C=C(CNCCO)[C@@H]1CC[C@]2(CO)CC[C@]3(C)[C@H](CC[C@@H]4[C@@]5(C)CCC(NCCO)C(C)(C)[C@@H]5CC[C@]43C)[C@@H]12 (some centres undefined),89.2% (inactive)
12,COC(=O)CCc1c(/C=C2\N=C(c3ccc[nH]3)C=C2OC)[nH]c(C)c1C(=O)OCc1ccccc1,55.9% (inactive)
13,CSc1nc(N)c2c(n1)NC(c1ccccc1)C1CCc3ccccc3C1=N2 (centres undefined),112% (inactive)
14,CC(CN)[C@@H]1CC[C@]2(CO)CC[C@]3(C)[C@H](CC[C@@H]4[C@@]5(C)CCC(NCCO)C(C)(C)[C@@H]5CC[C@]43C)[C@@H]12 (some centres undefined),86.8% (inactive)
15,O=S(=O)(c1ccc(NCSc2nc3ccccc3s2)cc1)c1ccc(NCSc2nc3ccccc3s2)cc1,103% (inactive)
16,COc1ccc(Cn2cc(C(=O)N=Nc3c(O)[nH]c4ccc(Br)cc34)nn2)cc1,102% (inactive)
17,Oc1ccc(C(c2ccc(O)cc2)c2ccc(Cl)cn2)cc1,-18.9% (active)
18,O=C(Nc1cccc(Cn2c(=O)[nH]c3ccc(Oc4ncccn4)cc3c2=O)c1)c1cccc(Cl)c1,75.5% (inactive)
19,Cc1ccc(C(=O)Nc2ccc(CN3CCN(C)CC3)c(C(F)(F)F)c2)cc1C#Cc1cnc(N)c2ccccc12,17% (inactive)
20,C[C@H]1c2ccccc2CN1CCCOc1cc2c(cc1OCC1CC1)C1(CCCC1)C(N)=N2,89.7% (inactive)

row,Compound,growth
1,CC1=C2[C@@H](CC1)[C@]1(C)O[C@@](C(C)C)(C[C@H]1OC(=O)CO)[C@H]2OC(=O)CCCc1ccccc1,90% (inactive)
2,Oc1ccc(Cc2ccc(O)c3ncccc23)c2cccnc12,9.39% (active)
3,C=C(c1ccc(OC)c(/C=C/C(=O)c2cc(OC)c(OC)c(OC)c2)c1)c1cc(OC)c(OC)c(OC)c1,17.9% (inactive)
4,COc1ccc(-c2nc(SCCC(C)C)nc(N/N=C(/C)c3ccc(N)cc3)c2C#N)cc1,86% (inactive)
5,CCCCC1=C(Br)C(=O)c2ncccc2C1=O,100% (inactive)
6,COc1ccc(/C(C)=C(\c2ccc(Cl)cc2)c2ccc(OCCCN(C)C)cc2)cc1,82.2% (inactive)
7,CC(=O)/C(Br)=C/c1ccc(Br)o1,102% (inactive)
8,CC(C)n1nc(-c2ccc3oc(N)nc3c2)c2c(N)ncnc21,-7.33% (active)
9,CCCNNC(=O)c1ccc(CNC(=O)/C=C/c2ccccc2)cc1,34.5% [2.5 µM] (inactive)
10,O=C(Nc1ncc(Cc2ccc(Cl)cc2)s1)C1=NCCCCN1,94.9% (inactive)
11,COc1cc2c(c(OC)c1OC)CCC(c1cccc(C(=O)Nc3ccc([N+](=O)[O-])cc3)c1)O2 (centres undefined),68.3% (inactive)
12,C=CCn1c(SCC(=O)Nc2ccc(C(=O)/C=C/c3ccc(Cl)cc3)cc2)nnc1-c1ccccc1,96.7% (inactive)
13,c1ccc(Cn2cc3c(c2)-c2nc(Nc4ccccc4)ncc2CC3)cc1,78.2% [100 µM] (inactive)
14,Clc1nc(N2CCC[N+]3(CC2)CC[N+]2(CCCNCC2)CC3)nc(N2CCC[N+]3(CC2)CC[N+]2(CCCNCC2)CC3)n1 (centres undefined),99.7% (inactive)
15,C#C[C@]1(O)CC[C@H]2[C@@H]3CC=C4c5sc(-c6ccccc6)nc5CC[C@]4(C)[C@H]3CC[C@@]21C,86.7% (inactive)
16,CCOC(=O)c1ccc2c(c1)[n+](=O)c(C(C)=O)c(C(F)(F)F)n2[O-],94.4% (inactive)
17,COc1ccc2c(O)cc3c(c2c1)[C@H](CCl)CN3C(=O)c1cc2cc(NC(=O)CCN3CCOCC3)ccc2[se]1,-87.8% (active)
18,O=C(/C=C/C12c3ccccc3C(c3ccccc31)C1C(=O)NC(=O)C12)c1cccs1 (centres undefined),31.9% (inactive)
19,O=C1c2cccnc2C(=O)c2c1c(C(=O)OCCCN1CCOCC1)c1ccccn21,-51.5% (active)
